Source: PubChem BioAssay
This is a sample that favours compounds with a hit; in the whole collection about 3.4% have one here.
MITF primary = blocks human microphthalmia-associated transcription factor; actives 0.91% (n = 650,000); O75030; inhibition, % at 2.6 µM; AlphaScreen MITF homodimerization, bead proximity signal; in the data active means inhibition above about 50%
FBW7 act = activators of human E3 ligase FBW7 | AlphaScreen FBW7–phospho-cyclin E peptide binding, activator screen | normalized activity (activation), % at 26.1 µM | actives 0.13% (n = 650,000) | AID 1259310; in the data active means normalized activity above about 1.9%;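 further: purified mutant Fbw7 with reduced substrate affinity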
Target sequence (Q969H0 whole entry, looked up): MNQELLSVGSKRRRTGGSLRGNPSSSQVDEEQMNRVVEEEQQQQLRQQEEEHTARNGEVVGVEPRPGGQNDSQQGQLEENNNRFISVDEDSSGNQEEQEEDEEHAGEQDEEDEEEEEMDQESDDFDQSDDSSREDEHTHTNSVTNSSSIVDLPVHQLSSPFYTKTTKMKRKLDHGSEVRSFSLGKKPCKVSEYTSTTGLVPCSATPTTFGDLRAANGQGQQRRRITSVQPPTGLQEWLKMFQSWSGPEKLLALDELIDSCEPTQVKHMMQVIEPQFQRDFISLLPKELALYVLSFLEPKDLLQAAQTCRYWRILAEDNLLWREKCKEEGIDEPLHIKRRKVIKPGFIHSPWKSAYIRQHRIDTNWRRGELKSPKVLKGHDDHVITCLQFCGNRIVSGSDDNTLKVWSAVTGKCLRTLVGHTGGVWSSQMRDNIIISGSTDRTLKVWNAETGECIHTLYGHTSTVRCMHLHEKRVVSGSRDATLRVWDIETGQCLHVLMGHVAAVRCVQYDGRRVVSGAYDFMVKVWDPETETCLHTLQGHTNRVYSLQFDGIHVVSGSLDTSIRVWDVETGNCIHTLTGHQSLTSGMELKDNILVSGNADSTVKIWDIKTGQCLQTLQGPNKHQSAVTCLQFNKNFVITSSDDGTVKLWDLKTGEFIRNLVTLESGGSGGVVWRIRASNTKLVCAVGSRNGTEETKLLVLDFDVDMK
TEAD-YAP inh = TEAD-YAP interaction inhibition. HEK-TIYL cells, TEAD-Gal4/YAP UAS-luciferase luminescence. inhibition, % at 9.12 µM. actives 1.4% (n = 640,000); in the data active means inhibition above about 32%
GPR151 ag = human GPR151 activation. PathHunter beta-arrestin GPR151 cells, luminescence. AID 1508602. activation, % at 11.2 µM. actives 1% (n = 650,000); in the data active means activation above about 4.9%
MITF confirm = confirmation of human MITF inhibitors; inhibition, % at 2.6 µM; actives 16% (n = 4,700); AlphaScreen MITF homodimerization, biotin/His-MITF beads; AID 1259372; shares compounds with MITF primary;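 active means inhibition above a cutoff derived from the DMSO control wells, cut at about 28% in these data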;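 further: inhibitors lower the bead chemiluminescence by keeping MITF from dimerizing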
AlphaScreen DR = counter-screen: compounds optically interfering with AlphaScreen | shares compounds with MITF primary | AID 1259373 | actives 6% (n = 480) | IC50, µM | AlphaScreen optical interference counterscreen, cell-free; call rule not given here
AlphaScreen intf2 = optically interferes with AlphaScreen signal | LysRS AlphaScreen counterscreen, signal interference, triplicate | actives 7.6% (n = 4,700) | inhibition, % at 2.6 µM | shares compounds with MITF primary;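 active means inhibition above a cutoff derived from the DMSO control wells, cut at about 30% in these data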
A number is an active result; n = inactive; x = no result shown.

SMILES	MITF primary	FBW7 act	TEAD-YAP inh	GPR151 ag	MITF confirm	AlphaScreen intf2	others
CC(C)(Oc1ccc(Cl)cc1)c1nc(-c2cccnc2)no1	n	n	n	n	x	x
CCOC(=O)c1sc(NC(=O)CN2C(C)CCCC2C)c(C(=O)OCC)c1C (configuration not stated)	58	n	n	n	n	n
COc1ccc(S(=O)(=O)N2CCN(CCNC(=O)c3ccc(Cl)cc3)CC2)cc1	n	n	n	n	x	x
CC(C(O)c1ccccc1)N(C)CC(=O)Nc1c2c(nc3ccccc13)N(C)CC2 (configuration not stated)	66.6	n	n	n	n	n
CS(=O)(=O)NCCSc1nnnn1-c1ccccc1	55	n	n	n	n	n
O=C(NCc1ccc(Cl)cc1)C(=O)N/N=C/c1cccs1	n	n	n	n	x	x
COc1ccc(C(=O)N2CCN(Cc3ccccc3[N+](=O)[O-])CC2)cc1	54	n	n	n	n	n
CN1CCc2c1nc1ccccc1c2NC(=O)CNC1CC1	52.9	n	n	n	n	n
Cc1ccccc1CN1C(=O)CSc2ccc(C(=O)NC3CCCC3)cc21	n	n	n	n	x	x
COc1ccc(-c2n[nH]c([N+](=O)[O-])n2)cc1	n	n	n	n	x	x
COCCNC(=S)N1CCc2ccccc21	n	n	n	n	x	x
CC(=O)c1cccc(NC(=O)c2cc(-c3ccccc3O)on2)c1	n	n	n	n	x	x
CCOc1ccccc1OCCOCCN1CC(C)OC(C)C1 (configuration not stated)	53	n	n	n	n	n
CCn1c(O)c(C=Nc2cc(S(=O)(=O)CC)ccc2O)c(=O)n(CC)c1=S	n	n	n	n	x	x
O=C(Cn1ccc(=NCc2ccccc2)cc1)c1ccc(Cl)cc1	n	n	n	n	x	x
CC(C)(C)C(=O)NCCNc1ccc(Cl)cc1[N+](=O)[O-]	86.9	n	n	n	n	n
Cc1ccc(C(=O)N2CCN3C(=O)[C@H](C)N(C)C(=O)[C@H]3C2)cc1	n	n	n	n	x	x
CC(=O)Nc1ccccc1NC(=O)COc1ccccc1	n	n	n	n	x	x
COc1cc(CN2CCN(CCOCCO)CC2)c([N+](=O)[O-])cc1OC	n	n	n	n	x	x
CC1(C)CCCC2=C1CC(C(=O)O)C(C(=O)N1CCCCC1)C2 (configuration not stated)	85	n	n	n	n	n
OCCN1CCN(C2CCN(Cc3ccccc3F)CC2)CC1	82.4	n	n	n	n	n
CCOC(=O)c1ccc(Nc2c(-c3ccc(Cl)cc3)c(=O)c2=O)cc1	n	n	n	n	x	x
COc1cc(OC)cc(-c2ncc3ccccn23)c1	67	n	n	n	n	n
N#CC1=C(N)Oc2n[nH]c(-c3ccccc3)c2C12c1ccccc1-c1ccccc12	n	n	n	n	x	x
CCOCCCNc1nc2nc3ccc(C)cn3c(=O)c2cc1C(=O)NC1CCCCC1	n	n	n	n	x	x
SMILES	MITF primary	FBW7 act	TEAD-YAP inh	GPR151 ag	MITF confirm	AlphaScreen intf2	others
c1ccc(-c2ccccc2OCCCCN2CCOCC2)cc1	77	n	n	n	n	n
Cc1c(C(=O)N2CCN(c3ccc(F)cc3)CC2)cccc1[N+](=O)[O-]	n	n	n	n	x	x
CCCCCN(CCCCC)CC(=O)Nc1cc(C)nc2ccccc12	74	n	n	n	n	n
Cc1ncn(-c2ccc(Nc3cc(-c4nocc4C4=CCCC4)ccn3)cc2)n1	n	n	n	n	x	x
O=C(NC1CC1)C1CCN(C(=O)Nc2ccccc2)CC1	n	n	n	n	x	x
Cn1c(=O)c2c(nc3n(Cc4ccc5c(c4)OCO5)c(-c4ccccc4)cn23)n(C)c1=O	n	n	n	n	x	x
CCOc1cc(CN2CCN(C3CCCCCC3)CC2)ccc1OC	55.2	n	n	n	n	n
CCOc1cc(CN2CCN(Cc3ccco3)CC2)ccc1OC	n	n	n	n	x	x
COc1ccc(C)cc1NC(=O)CNCCN1CCOCC1	87	n	n	n	n	n
Cc1ccc(N(CC(=O)NC(C(C)C)C(C)C)S(C)(=O)=O)cc1C	68	n	n	n	n	n
N#CC1=C(N)Oc2n[nH]c(-c3ccccn3)c2C1c1ccc([N+](=O)[O-])s1 (configuration not stated)	107	n	n	n	117	100
c1coc(-c2ncc3ccccn23)c1	n	n	n	n	x	x
COc1cc(CN2CCN(Cc3ccc4c(c3)OCO4)CC2)c([N+](=O)[O-])cc1OC	68.7	n	n	n	n	n
Cc1ncn(-c2ccc(Nc3nccc(-c4cc(C#N)cc(N5CCCC5)c4)n3)cc2)n1	n	n	n	n	x	x
CCCn1c(=O)[nH]c2c(C(N)=O)nc(-c3ccc(Cl)cc3)nc21	n	n	n	n	x	x
COc1cccc(COC(=O)Nc2ccc(-c3cn[nH]c3)cc2N(C)CCN(C)C)c1	68.2	n	n	n	73.2	n	AlphaScreen DR=n
O=C(CNCCCN1CCOCC1)Nc1ccccc1N1CCOCC1	84	n	n	n	n	n
CCN1CCN(CCCCOc2ccccc2C=O)CC1	58	n	n	n	n	n
COc1cc(OC)c(OC)cc1CN1CCN(Cc2cc(OC)c(OC)cc2OC)CC1	71	n	n	n	n	n
COc1ccc(CN2CCN(Cc3cc(OC)c(OC)cc3OC)CC2)c(OC)c1	73	n	n	n	n	n
COc1cc(C(c2cc(Cl)c3cccnc3c2O)N2CCCC2)cc(OC)c1OC (configuration not stated)	n	n	n	n	x	x
Cc1n[nH]c(C)c1NC(=O)CN1CCCCCC1	62	n	n	n	n	n
CCOC(=O)C1=C(C)NC2=C(C(=O)C(C(=O)OCC)C(c3ccc(OC)cc3)C2)C1c1ccc(SC)cc1 (configuration not stated)	n	n	n	n	x	x
O=C(COc1ccccc1F)OCCN1CCCC1	57	n	n	n	n	n
CCOC(=O)C1CCCCN1Cc1ccc(OC)c(C)c1OC (configuration not stated)	n	n	n	n	x	x
SMILES	MITF primary	FBW7 act	TEAD-YAP inh	GPR151 ag	MITF confirm	AlphaScreen intf2	others
CC1=NC(=S)C2C(=O)O/C(=C/c3ccc(-c4cccc([N+](=O)[O-])c4)o3)C2=C1 (configuration not stated)	53	n	n	n	34	n
O=C(Nc1nnc(-c2ccco2)o1)c1ccc([N+](=O)[O-])o1	55	n	n	n	n	n
Cc1cc(C)nc(NS(=O)(=O)c2ccc(NC(=O)N3c4ccccc4Sc4ccccc43)cc2)n1	n	n	n	n	x	x
COc1ccc(CN2CCN(C(=O)c3ccc(F)cc3)CC2)cc1Br	51.4	n	n	n	n	n
Oc1ccc(CNc2ccccc2Br)c2cccnc12	71	n	n	n	42	87
Cc1cc(C)n2nc(N)c(N)c2n1	62	n	n	n	29	n	AlphaScreen DR=n
CCC(C)c1ccccc1OCCNCCN(C)C (configuration not stated)	67	n	n	n	59	n	AlphaScreen DR=n
CCOCc1ccc(O)c2ncccc12	98	n	88	n	82	101
COc1cccc(C(=O)NC2c3ccccc3Oc3ccccc32)c1	n	n	n	n	x	x
